Reference: PubChem BioAssay (Tox21)
Calls of active or inactive are those of the source. A call without a number means that no potency is given here. The call rests on the fitted dose curve.

assay: G protein-coupled receptor (GPCR) small molecule agonists, calcium flux assay: HEK293 wild type cell line counter screen (AID 1920065); conditions: HEK293 WT calcium flux, fluorescence, agonist mode; series mostly up to 57.6 µM
Source text: U.S. Tox21 Program National Center for Advancing Translational Sciences [NCATS] Division of Preclinical Innovation [DPI] U.S. Environmental Protection Agency [EPA] National Institutes of Environmental Health Sciences [NIEHS] National Toxicology Program [NTP] U.S. Food and Drug Administration [FDA] Assay overview: The increased intracellular calcium release that occurred upon G protein-coupled receptor (GPCR) activation led to the frequent use of calcium flux assays to detect GPCR activation. For the purpose of studying and screening compounds that may activate GPCR, receptor-overexpressing models were typically generated using Hek293 wild-type (WT) cells. In order to eliminate the compounds that may have induced calcium release for non-specific activation, a counter-assay utilizing calcium flux on Hek293 WT cells was performed. The data were formulated in order to serve as a control for any calcium flux detection utilizing Hek293 cells with either GPCR overexpression or gene modification. The procurement of Hek293 WT cells from ATCC. Fluorescence intensity can be utilized to determine the activation of the compound in a calcium flux assay. As a counter control, this cell line was utilized to screen the Tox21 10K compound library.
Assay Protocol Summary: Hek293 cells were dispensed at 1500cells/4uL/well in 1536-well black wall/clear bottom plates using a multidrop dispenser. After the assay plates were incubated at a 37 C/5% CO2 incubator for 18 hours, 4 uL of Calcium Dye Solution was added to each well. The plates were incubated at 37 C for 1 hour. For agonist mode, 23 nL of compounds dissolved in DMSO, positive control (ATP) or DMSO only was transferred to the assay plate by a pin tool station. The fluorescence intensity in the plates was measured using FDSS 7000EX kinetic plate reader with a filter set of Ex/Em=480/540 for 3 min at 1 sec intervals. Each test compound was measured at 15 concentrations and in triplicates.

Row | SMILES | Potency | activation
1 | Cc1ccc([N+](=O)[O-])cc1Cl | inactive | –
2 | CC(C)C(C)C | inactive | –
3 | CCC(C(=O)NC(=O)NC(C)=O)c1ccccc1 (stereo not given) | inactive | –
4 | CC1=C(/C=C/C(C)=C/C=C/C(C)=C\C=O)C(C)(C)CCC1 | inactive | –
5 | O=[N+]([O-])c1cccc(S(=O)(=O)O)c1 | inactive | –
6 | CNCCCC1c2ccccc2C=Cc2ccccc21 | inactive | –
7 | COc1cc(OC)c2ccc(=O)oc2c1 | inactive | –
8 | O=[N+]([O-])c1ccc(O)c2ncccc12 | inactive | –
9 | C/C=C/C=N/NC(=O)c1ccncc1 | inactive | –
10 | CC(C)c1ccccc1 | inactive | –
11 | CCCC(CCC)(C(=O)OCC)C(=O)OCC | inactive | –
12 | On1ccccc1=S | inactive | –
13 | CCNCCO | inactive | –
14 | CCCCCOC(=O)Nc1nc(=O)n([C@@H]2O[C@H](C)[C@@H](O)[C@H]2O)cc1F | inactive | –
15 | SCCOCCOCCS | inactive | –
16 | S=c1nccc[nH]1 | inactive | –
17 | CC/C=C\CCCCCCCCCCOC(C)=O | inactive | –
18 | COc1cc(NS(=O)(=O)c2ccc(N)cc2)nc(C)n1 | inactive | –
19 | CCN(CC)CC | inactive | –
20 | CCCCN(CCO)CCCC | inactive | –

Row | SMILES | Potency | activation
21 | [Cl][Bi]([Cl])([c]1ccccc1)([c]1ccccc1)[c]1ccccc1 | inactive | –
22 | C=CC(=O)OCC(C)OCC(C)OCC(C)OC(=O)C=C (stereo not given) | inactive | –
23 | COc1cc2nc(N(C)CCCNC(=O)C3CCCO3)nc(N)c2cc1OC (stereo not given) | inactive | –
24 | CC(=O)c1ccc(OCC(=O)N2CCCCC2)cc1 | inactive | –
25 | C=CC(C)(CCC=C(C)C)OC(=O)CC(C)C (stereo not given) | inactive | –
26 | NC[C@H]1O[C@H](O[C@H]2[C@H](O)[C@@H](O[C@H]3O[C@H](CO)[C@@H](O)[C@H](N)[C@H]3O)[C@H](N)C[C@@H]2N)[C@H](O)[C@@H](O)[C@@H]1O | – | -1.23% [at 5.23 µM] (inactive)
27 | COc1cc(Cl)ccc1Oc1ccc(Cl)cc1Cl | inactive | –
28 | C=CC(=O)OCCOc1ccccc1 | inactive | –
29 | NCCCC(N)(C(=O)O)C(F)F (stereo not given) | inactive | –
30 | O=[N+]([O-])c1cc([N+](=O)[O-])c2ccc(S(=O)(=O)O)cc2c1O | inactive | –
31 | CC(=O)Nc1ccc(S(=O)(=O)Cl)cc1 | inactive | –
32 | CC1=CC(=O)/C(=C(/C)O)C(=O)O1 | inactive | –
33 | FB(F)F | inactive | –
34 | CCCCN(CCCC)C(=S)SSC(=S)N(CCCC)CCCC | inactive | –
35 | N#Cc1nc(Cl)c(Cl)c(Cl)c1Cl | inactive | –
36 | OCC1CC=CCC1 (stereo not given) | inactive | –
37 | CCCn1cc[n+](C)c1C | inactive | –
38 | O=C(O)c1nc(Cl)c(Cl)c(Cl)c1Cl | inactive | –
39 | CN(C)C(=O)NC1(c2ccccc2)CCN(CC[C@@]2(c3ccc(F)c(F)c3)CN(C(=O)c3ccccc3)CCO2)CC1 | inactive | –
40 | O=C(O)c1ccccc1Nc1cc(Cl)ccc1C(=O)O | – | -0.251% [at 11.8 µM] (inactive)
